According to PubChem BioAssay AID1159580 (chemical genetic matrix, 2015):
Where “and” joins values, the source holds several entries; their conditions need not be identical. Equal values may be shown once. Screen size: about 5,500 compounds; about 2,000 (36%) were called active. About 18% were inconclusive and are not listed. Cut-off read from the data, not from the text of the source: active = normalized growth mostly below about 0.91 (no sharp cut-off); inconclusive = no clear call, values can overlap the other calls; inactive = mostly above about 0.92. Some of the results follow.

Assay: chemical genetic growth profiling, strain panel (AID 1159580);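 note: tested at 20 µM; growth read once vehicle control cultures reached saturation at 30 °C; 1 = growth at the plate median or of vehicle wells; lower values mean less growth of the strain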
Conditions: S. cerevisiae deletion strains, growth OD

Measured: normalized growth

NC(=O)c1ccccc1O
inactive: locus YAL021C, strain ccr4, stronger effect = lower value 0.988 | locus YAL026C, strain drs2, stronger effect = lower value 0.996 | locus YAL030W, strain snc1, stronger effect = lower value 0.966 | locus YBL061C, strain skt5, stronger effect = lower value 0.97 | locus YBR009C, strain hhf1, stronger effect = lower value 1.04 | locus YBR021W, strain FUR4, stronger effect = lower value 1.04 | locus YBR023C, strain chs3, stronger effect = lower value 0.987 | locus YBR171W, strain sec66, stronger effect = lower value 0.959 | locus YBR229C, strain ROT2, stronger effect = lower value 0.999 | locus YBR231C, strain swc5, stronger effect = lower value 0.988 | locus YBR279W, strain paf1, stronger effect = lower value 0.997 | locus YCL011C, strain gbp2, stronger effect = lower value 0.956 | locus YCL016C, strain dcc1, stronger effect = lower value 1.01 | locus YCL029C, strain bik1, stronger effect = lower value 1.02 | locus YCL061C, strain MRC1, stronger effect = lower value 0.963 | locus YCL069W, strain vba3, stronger effect = lower value 0.974 | locus YCR088W, strain abp1, stronger effect = lower value 0.974 | locus YDL005C, strain med2, stronger effect = lower value 0.972 | locus YDL035C, strain GPR1, stronger effect = lower value 1.01 | locus YDL040C, strain nat1, stronger effect = lower value 0.984 | locus YDL074C, strain BRE1, stronger effect = lower value 0.997 | locus YDL101C, strain DUN1, stronger effect = lower value 1.01 | locus YDL134C, strain PPH21, stronger effect = lower value 1 | locus YDL185W, strain tfp1, stronger effect = lower value 1.01 | locus YDL192W, strain arf1, stronger effect = lower value 1.01 | locus YDR001C, strain nth1, stronger effect = lower value 0.967 | locus YDR069C, strain doa4, stronger effect = lower value 0.952 | locus YDR101C, strain arx1, stronger effect = lower value 1 | locus YDR137W, strain rgp1, stronger effect = lower value 0.964 | locus YDR159W, strain sac3, stronger effect = lower value 0.985 | locus YDR162C, strain NBP2, stronger effect = lower value 1.01 | locus YDR195W, strain ref2 0.927 | locus YDR297W, strain sur2, stronger effect = lower value 0.981 | locus YDR318W, strain mcm21, stronger effect = lower value 1.01 | locus YDR334W, strain swr1, stronger effect = lower value 0.935 | locus YDR335W, strain msn5, stronger effect = lower value 0.947 | locus YDR388W, stronger effect = lower value 1.01 | locus YDR392W, strain spt3, stronger effect = lower value 1.05 | locus YDR502C, strain sam2, stronger effect = lower value 0.997 | locus YEL003W, strain gim4, stronger effect = lower value 0.981 | locus YEL037C, strain rad23, stronger effect = lower value 0.976 | locus YEL061C, strain CIN8 (second series), stronger effect = lower value 0.98 | locus YEL061C, strain CIN8, stronger effect = lower value 1 | locus YER015W, strain faa2, stronger effect = lower value 1.01 | locus YER016W, strain bim1, stronger effect = lower value 1.01 | locus YER110C, stronger effect = lower value 1.01 | locus YER111C, strain swi4, stronger effect = lower value 0.97 | locus YER155C, strain BEM2 (second series), stronger effect = lower value 0.929 | locus YER155C, strain BEM2, stronger effect = lower value 1.01 | locus YER167W, strain BCK2, stronger effect = lower value 1.01 | locus YFR010W, strain ubp6, stronger effect = lower value 0.96 | locus YGL078C, strain dbp3, stronger effect = lower value 1 | locus YGL086W, strain mad1, stronger effect = lower value 0.998 | locus YGL167C, strain pmr1, stronger effect = lower value 0.961 | locus YGL173C, strain kem1, stronger effect = lower value 0.968 | locus YGL227W, strain vid30, stronger effect = lower value 0.975 | locus YGL240W, strain doc1, stronger effect = lower value 0.981 | locus YGL248W, strain PDE1, stronger effect = lower value 1 | locus YGL253W, strain hxk2, stronger effect = lower value 0.997 | locus YGR135W, strain pre9, stronger effect = lower value 1.02 | locus YGR229C, strain SMI1, stronger effect = lower value 1.01 | locus YGR252W, strain gcn5, stronger effect = lower value 1.03 | locus YHR013C, strain ard1, stronger effect = lower value 0.988 | locus YHR027C, strain rpn1, stronger effect = lower value 0.991 | locus YHR030C, strain SLT2, stronger effect = lower value 1 and 1.07 | locus YHR079C, strain IRE1 (second series), stronger effect = lower value 1.02 | locus YHR079C, strain IRE1, stronger effect = lower value 1.06 | locus YHR094C, strain hxt1, stronger effect = lower value 1 | locus YHR129C, strain ARP1, stronger effect = lower value 1.01 | locus YHR142W, strain chs7, stronger effect = lower value 0.946 | locus YHR200W, strain rpn10, stronger effect = lower value 1 | locus YIL066C, strain RNR3, stronger effect = lower value 0.993 | locus YIL073C, strain SPO22, stronger effect = lower value 1.05 | locus YIL125W, strain kgd1, stronger effect = lower value 1 | locus YIR030C, strain dcg1, stronger effect = lower value 1.01 | locus YJL092W, strain hpr5, stronger effect = lower value 0.96 | locus YJL095W, strain BCK1 (second series), stronger effect = lower value 0.973 | locus YJL095W, strain BCK1, stronger effect = lower value 1 and 1.05 | locus YJL115W, strain asf1, stronger effect = lower value 0.985 | locus YJL129C, strain trk1, stronger effect = lower value 0.992 | locus YJL134W, strain LCB3, stronger effect = lower value 1 | locus YJL154C, strain vps35, stronger effect = lower value 0.965 | locus YJL164C, strain tpk1, stronger effect = lower value 1 | locus YJL166W, strain qcr8, stronger effect = lower value 0.924 | locus YJL168C, strain set2, stronger effect = lower value 1.01 | locus YJL187C, strain SWE1 (second series), stronger effect = lower value 1.01 | locus YJL187C, strain SWE1, stronger effect = lower value 0.989 | locus YJR043C, strain POL32, stronger effect = lower value 0.985
